As a reminder, the inhibition is the change of the read-out against control, counted positive when it falls.

Out of some 370,000 compounds screened, about 620 (0.17%) were called active. For the sample, actives were picked, then their nearest neighbours and some compounds at random. A number with no mark means an inactive call.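 How the source made its calls: active means inhibition above the mean inhibition of all tested compounds plus 3 SD, set per campaign (cut at about 52% in these data); inactive means the rest.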

Sequence of Nuclear receptor coactivator 2 (Homo sapiens) (Q15596 whole entry, looked up, the tested form may be a part): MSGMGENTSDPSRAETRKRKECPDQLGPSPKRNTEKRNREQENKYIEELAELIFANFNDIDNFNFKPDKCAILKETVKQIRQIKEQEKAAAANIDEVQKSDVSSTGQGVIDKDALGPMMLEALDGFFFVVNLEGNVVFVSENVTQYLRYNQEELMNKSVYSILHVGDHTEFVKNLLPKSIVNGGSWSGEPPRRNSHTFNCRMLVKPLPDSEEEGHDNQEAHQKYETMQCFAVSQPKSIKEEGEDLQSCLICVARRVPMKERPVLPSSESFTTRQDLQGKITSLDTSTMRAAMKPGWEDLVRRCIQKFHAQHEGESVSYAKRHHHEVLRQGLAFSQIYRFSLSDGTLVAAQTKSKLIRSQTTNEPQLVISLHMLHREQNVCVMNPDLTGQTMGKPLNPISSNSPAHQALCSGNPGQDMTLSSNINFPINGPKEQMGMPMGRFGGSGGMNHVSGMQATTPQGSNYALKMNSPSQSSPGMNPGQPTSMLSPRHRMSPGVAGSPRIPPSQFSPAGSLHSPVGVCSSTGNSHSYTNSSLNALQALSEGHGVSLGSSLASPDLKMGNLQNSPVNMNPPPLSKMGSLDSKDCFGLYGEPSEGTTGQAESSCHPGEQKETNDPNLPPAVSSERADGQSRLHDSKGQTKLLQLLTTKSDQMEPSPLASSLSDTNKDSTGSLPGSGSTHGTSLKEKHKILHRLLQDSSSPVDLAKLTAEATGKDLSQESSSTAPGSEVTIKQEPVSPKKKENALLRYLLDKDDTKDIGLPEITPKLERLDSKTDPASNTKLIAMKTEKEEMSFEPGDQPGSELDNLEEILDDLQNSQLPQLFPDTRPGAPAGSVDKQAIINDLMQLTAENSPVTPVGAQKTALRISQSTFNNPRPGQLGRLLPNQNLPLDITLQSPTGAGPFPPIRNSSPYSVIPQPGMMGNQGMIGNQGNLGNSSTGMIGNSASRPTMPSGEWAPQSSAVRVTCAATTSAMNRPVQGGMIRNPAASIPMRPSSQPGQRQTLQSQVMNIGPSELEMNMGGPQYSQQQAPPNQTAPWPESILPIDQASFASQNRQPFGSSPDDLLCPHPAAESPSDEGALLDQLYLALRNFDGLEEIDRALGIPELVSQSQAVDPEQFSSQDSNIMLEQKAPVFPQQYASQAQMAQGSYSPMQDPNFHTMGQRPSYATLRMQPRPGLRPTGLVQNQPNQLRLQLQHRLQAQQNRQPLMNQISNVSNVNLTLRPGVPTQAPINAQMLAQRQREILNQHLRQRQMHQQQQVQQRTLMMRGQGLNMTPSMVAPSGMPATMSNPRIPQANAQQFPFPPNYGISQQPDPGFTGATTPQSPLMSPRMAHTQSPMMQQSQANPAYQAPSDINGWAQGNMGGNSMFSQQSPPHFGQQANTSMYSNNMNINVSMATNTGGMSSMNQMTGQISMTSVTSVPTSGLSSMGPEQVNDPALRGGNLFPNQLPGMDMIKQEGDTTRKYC

The experiment concerns the target Nuclear receptor coactivator 2 (Homo sapiens) (UniProt Q15596). Nature of the experiment: decrease of SRC2 fusion reporter luminescence – cell-based, SRC2 inhibitor project, primary screen (AID 651957).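 Further: 0% = DMSO treated cells and 100% = cells given Gossypol at 36 µM.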 The following applies: HEK293 GAL4-SRC2 luciferase reporter, at 9 µM, hits give high values. On the technique in general: Reporter assays use an easily measured gene product as a stand-in for the process of interest.
For the compound `O=S1(=O)c2ccc(Br)cc2OC[C@@H](Cc2ccccc2)N1Cc1cn(Cc2ccco2)nn1`, the inhibition is -13.6%.

In the case of `O=C1NC(c2ccccc2)CCC1(Cl)Cl` (stereo not given), the inhibition was -13.7%. In the case of `OCC[C@H]1C[C@H](O)[C@@H](O)[C@]2(CCc3ccccc3O2)O1` it was 3.27%; in that of `CC1(C)Cc2c(sc3nc(SCC(=O)NCc4ccccc4)n(-c4ccccc4)c(=O)c23)CS1`, -9.11%. With `O=S1(=O)c2c(NCc3ccco3)cccc2Oc2ccccc2CN1Cc1cn(Cc2cccc(C(F)(F)F)c2)nn1`, the inhibition is 4.32%. For the compound `COc1ccc(C(C#N)=C2C=CC(=NO)c3ccccc32)cc1`, the inhibition was 23.7%. Regarding `CCOC(=O)[C@]12CCCCC/C=C\1N(Cc1ccc(OC)cc1)C(=O)[C@H]2CC(=O)NCc1ccc(C)o1`, the inhibition is -22.3%. `COc1ccc(S(=O)(=O)Nc2ccc(F)cc2)c(C)c1C`: the inhibition was -27.1%.

On to `O=C1NC(c2ccccc2)Cc2ccncc21` (stereo not given), for which the inhibition was 58.9% (active).

Consider `COc1ccc(N2CCN(CCNS(=O)(=O)c3ccc([N+](=O)[O-])cc3)CC2)cc1`, for which the inhibition was 9.36%. Consider `CC(=O)OC12CCCN(C1)/C(=C/c1ccncc1)C2` (stereo not given), for which the inhibition is 12.7%.

As to `O=C(c1ccco1)N(Cc1nc2ccccc2c(=O)[nH]1)C1CCCC1`, the inhibition is 2.27%. With `Cc1nnc(SCC(=O)N2c3ccccc3C(C)(c3ccc(Cl)cc3)CC2(C)C)s1` (stereo not given), the inhibition was -11.4%.

For `CC(C)N1CCCCC(NC(=O)C(C)(C)C)C1=O` (stereo not given), the inhibition was 11.4%. With `COC(=O)[C@]12C[C@H](CC(=O)NCc3ccccc3)C(=O)N(CCC3=CCCCC3)C1=C[C@H](C(C)(C)C)O[C@@H]2C` the figure was 28.1%. On to `COc1ccc(NC(=O)CN2C(=O)CSC2=O)cc1`, for which the inhibition is -15.1%.

In the case of `Cc1cccc(C(=O)Nc2c(-c3ccc(F)cc3)nc3ncccn23)c1`, the inhibition is 16.3%. Consider `CCOC(=O)C1=C(c2ccc(OC)cc2)C(=O)c2ccccc2C1=O`, for which the inhibition was 73.8% (active). With `O=C(COC(=O)c1cnccn1)Nc1cccc2ccccc12` the figure was -4.93%; with `CC1CCC2(CC1)NC(=O)N(CC(=O)NCc1ccco1)C2=O` (stereo not given), -29.4%. With `Cc1ccc(C2=CCN(C)C(=O)N2c2ccc(Cl)cc2)cc1`, the inhibition is 30.5%.

As to `Cc1ccccc1CN1CCCCC(NC(=O)c2cccc(C#N)c2)C1=O` (stereo not given), the inhibition was -18.3%. Consider `CC1(C)CC(N2CCN(C(c3ccccc3)c3ccccc3)CC2)=CC(=[N+]2CCCCC2)C1`, for which the inhibition was 24.5%. Consider `Cc1nnnn1/C(=C\c1ccccc1)C(=O)OCC(=O)N1CC2(C)CC1CC(C)(C)C2` (stereo not given), for which the inhibition is 32.3%. As for `COC(=O)C1=C(C)N(Cc2cccc(C(F)(F)F)c2)C(=NCc2ccccc2)NC1c1ccc(Cl)cc1` (stereo not given), the inhibition is -0.5%. In the case of `O=C(COC(=O)CN1C(=O)C2CCCCC2C1=O)Nc1ccc(F)c(F)c1F` (stereo not given), the inhibition was -13.3%. In the case of `O=C(NCCC1=CCCCC1)C1CCN(S(=O)(=O)c2ccc(Cl)s2)CC1`, the inhibition is -18.3%.

Consider `COCc1[nH]nc2c1C(c1ccccc1)N(c1ccccc1)C2=O` (stereo not given), for which the inhibition is 13.8%. Turning to `Cc1nc(=O)c(-c2ccccc2)c(C)n1-c1ccc(Br)cc1`, the inhibition was -29.2%. Consider `Cc1ccc2nc(-c3ccccc3)c(CC3CCCCC3)n2c1`, for which the inhibition is -25.6%. As for `CC(=O)Nc1ccc(NC(=O)COC(=O)C2CCC(C(C)(C)C)CC2)cc1` (stereo not given), the inhibition is -24.4%. With `O=S1(=O)c2c(cccc2N2CC[C@H](O)C2)O[C@@H]2CCN1C2`, the inhibition was -22.3%. For `CCOC(=O)CN(C(=O)COc1nc(C)cc(C)c1C#N)c1ccc(Cl)cc1`, the inhibition is -18%. For the compound `O=C(Nc1nc2ccc(Cl)cc2s1)c1cc(-c2ccc(Cl)cc2)nc2ccccc12`, the inhibition was -2.88%. For the compound `CCOC(=O)c1ccccc1NS(=O)(=O)c1c(C)nc2sccn2c1=O`, the inhibition was -4.6%. In the case of `CCCCOCCCNC(=O)C[C@H]1C[C@@]2(C(=O)OC)C(=C[C@H](C(C)(C)C)O[C@@H]2C)N(CCc2ccc(OC)c(OC)c2)C1=O` it was 1.08%. Turning to `CC1(C)CC(=O)c2sc(N)nc2C1`, the inhibition is 3.79%.

For `Cc1c(C(C)c2ccccc2O)[nH]c2ccccc12` (stereo not given), the inhibition was -18.6%. Regarding `COc1ccc(OC)c(NC(=O)c2cc(-c3cc(F)ccc3OCC3CCCO3)n[nH]2)c1` (stereo not given), the inhibition is 75.3% (active). As for `O=C(NCc1nnc(SCC(=O)N2CCCCCC2)o1)c1ccc(F)cc1`, the inhibition is -14.4%.

Turning to `Cc1ccc(CSc2nnc(SCC(=O)NN=Cc3cc(Br)ccc3F)s2)cc1`, the inhibition was 15%. With `CCOC(=O)CNc1nc(Cl)nc(Nc2ccc(OC)cc2OC)n1`, the inhibition is -23.9%. For the compound `O=C1NC(c2ccccc2)Oc2ccccc21` (stereo not given), the inhibition is -0.1%.

With `CC(c1ccc(N)cc1)c1cn(C)c2ccccc12` (stereo not given), the inhibition was -4.44%.

Consider `Cc1ccc(C(=O)N(Cc2ccccn2)CC2CCCO2)cc1` (stereo not given), for which the inhibition was -16.2%. In the case of `Cc1csc(NC(=O)CN2CCCCCC2)n1` it was -13.9%. Turning to `CN1CCNC(=O)C1CC(=O)NCCC1=CCCCC1` (stereo not given), the inhibition is 20.1%. Consider `Nc1[nH]c(/C=C2/CCCCC2n2[nH]c(=O)n(-c3ccccc3)c2=O)c(Cc2ccccc2)[n+]1Cc1ccccc1` (stereo not given), for which the inhibition is 12.9%.

For the compound `Cc1ccc(NC(=O)c2cc(C)nn2-c2ccccc2)c(C)c1`, the inhibition was 4.89%.

For the compound `CCC(CO)Nc1cccc2c1S(=O)(=O)N(Cc1cn(Cc3ccccc3C(F)(F)F)nn1)Cc1ccccc1O2` (stereo not given), the inhibition is -19.2%. For `O=C(OC12CC3CC(CC(C3)C1)C2)c1ccc(NCc2cc(O)ccc2O)cc1`, the inhibition was 84.2% (active). With `CCCCn1c(N)c(N(CC)C(=O)c2ccc(N(C)S(=O)(=O)c3ccc(C)cc3)cc2)c(=O)[nH]c1=O` the figure was -16.6%; with `Cc1ccccc1NC(=O)Cn1nnc(-c2ccccc2F)n1`, 11.4%; with `CCCc1nc(SCC(=O)N2CCCC2)c2c(=O)n(C)c(=O)n(C)c2n1`, 2.56%. In the case of `CCCC[C@H]1C2CC(OC(=O)NCc3ccccc3)C(C2)[C@H]2CCCCN21` (stereo not given in full) it was -8.24%; in that of `CC(C)N1CCCCC(NC(=O)c2ccc3ccccc3c2)C1=O` (stereo not given), -10%. Consider `COc1cc(F)ccc1-c1cc(C(=O)NCC2CCCCC2)[nH]n1`, for which the inhibition was -20%.

As for `COc1cc(C(=O)Nc2cc(C(F)(F)F)ccc2N2CCOCC2)ccc1O`, the inhibition is -7.29%.

For the compound `COc1cccc(CC(=O)N2CCN(C(=O)C(=O)c3cccc(C(F)(F)F)c3)CC2)c1`, the inhibition was 7.57%. `O=C(CN1CCN(c2ccc(O)cc2)CC1)NC1CCCc2ccccc21` (stereo not given): the inhibition is 0.42%. With `COc1ccc(S(=O)(=O)N2CCc3ccccc32)cc1C(=O)Nc1cc(S(C)(=O)=O)ccc1Cl`, the inhibition was -10.2%.

Turning to `Cc1ccc(-n2c(SCC(=O)Nc3ccc(S(=O)(=O)Nc4nccs4)cc3)nnc2-c2ccccn2)cc1`, the inhibition is 9.13%. On to `CCOc1cc(/C=C(/C#N)c2ccc(Cl)cc2)cc(Cl)c1OCC(=O)O`, for which the inhibition is 56.9% (active). Regarding `CC(OC(=O)CN1C(=O)C2CCCCC2C1=O)C(=O)Nc1ncc(Cl)cc1Cl` (stereo not given), the inhibition is 1.55%. In the case of `O=C(NCc1ccc2c(c1)OCO2)c1cc2c(s1)CS(=O)(=O)C2` it was 13.1%; in that of `CCCCCCCCN1C(=O)[C@@H](CC(=O)NCCCC)C[C@@]2(C(=O)OC)C1=C[C@H](C(C)(C)C)O[C@@H]2C`, -9.63%. With `CC(CCN1CCC(C(O)(c2ccccc2)c2ccccc2)CC1)Oc1ccc(C(F)(F)F)cc1` (stereo not given) the figure was -7.91%; with `O=C(NC(=S)N1CCN(Cc2ccccc2)CC1)c1ccccc1`, -12.4%; with `CN(c1ccc(OCC(=O)OCC(=O)Nc2cccc([N+](=O)[O-])c2)cc1)S(=O)(=O)c1ccc(F)cc1`, 5.05%. With `COc1cccc(NC(=O)N(C)C[C@@H]2OCc3cn(nn3)CCCC(=O)N([C@@H](C)CO)C[C@H]2C)c1` the figure was -2.21%.

With `Cc1nnc(NC(=O)CSc2nccn2-c2cccc(C)c2C)s1`, the inhibition was -5.88%.

For the compound `O=C(NC1CCCCN(Cc2cccc(C(F)(F)F)c2)C1=O)c1ccccc1I` (stereo not given), the inhibition was 18.9%. Take `O=C(C1CCN(S(=O)(=O)c2ccccc2)CC1)N1CCN(C2CCCCC2)CC1`: the inhibition was 14.3%. For `CCCC(=O)N1CCC1(C)C(=O)NCc1ccc(SC)cc1` (stereo not given), the inhibition is -38.9%. For `c1csc(-c2nnc(SCc3nc4ccccc4[nH]3)o2)c1`, the inhibition was 4.24%. With `C=CCn1c(C)cc(C2=NNC(=NCC)SC2)c1C` the figure was 84.4% (active); with `COc1cccc(NC(=O)C2(C)CCN2Cc2ccccc2Cl)c1` (stereo not given), -0.04%. `O=C(OC12CCCN(C1)/C(=C/c1ccccc1)C2)c1ccco1` (stereo not given): the inhibition was 9.76%. `C#CCNC(=O)C[C@H]1C[C@@]2(C(=O)OC)C(=C[C@H](C(C)C)O[C@@H]2C2CC2)N(Cc2ccco2)C1=O`: the inhibition was 14.7%. In the case of `Cc1ccc(NC(=O)CCOc2ccccc2)cc1S(=O)(=O)Nc1ccccc1Cl` it was 9.26%. For `O=C(NC1Cc2ccccc2C1)c1cc(COc2cccc(C(F)(F)F)c2)on1`, the inhibition is 11.1%.

`O=C(CCS(=O)(=O)c1ccccc1)Nc1ccc(Cl)c(Cl)c1`: the inhibition is -2.79%. For `COc1ccc2c(c1)CCC/C2=N\OC(=O)c1ccccc1F`, the inhibition was 4.64%. With `Cc1noc(C)c1S(=O)(=O)N(C)C[C@H]1OCCCC[C@@H](C)Oc2ccc(NC(=O)CCCN(C)C)cc2C(=O)N([C@H](C)CO)C[C@@H]1C` the figure was -6.35%; with `CC(C)(C)C(c1nc2ccccc2[nH]1)n1c(Cc2csc3ccccc23)nc2ccccc21` (stereo not given), -15%.

Source of the values: PubChem BioAssay AID651957 (The Scripps Research Institute Molecular Screening Center, 2012).
